About 9,100 (2.8%) of roughly 320,000 compounds were called active. About 3% were inconclusive and are not listed. Calls follow the shape of the dose curve; as a rule, active = well fitted activation curve with a large enough effect; inconclusive = small, poorly fitted or top-dose-only effect; inactive = no such curve, though single readings can be large or run the other way. Many of the other results were omitted from the sample, so actives are more common in it than they were.
Test: qHTS Assay for Rab9 Promoter Activators; also: nearly all actives have a fitted effect of over 60% in size; as to activation, negative = inhibition: % of control where 0% means no effect
Details: Huh7 Rab9 promoter-luciferase reporter, luminescence, 24 h; series mostly up to 9.22 µM; activation, negative = inhibition: at the top concentration
How it was run: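 Luminescence from Amplite-detected luciferase (10 minutes, ambient) reports Rab9 promoter activation. Before that, stable Rab9-luciferase Huh7 cells (1500/well, reduced-serum OP-MEM I plus 10% FBS) were exposed to compound for 24 hours at 37C.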
Potency is read from the fitted curve at half-maximal effect.

activation, negative = inhibition, inactive:
COc1ccc(C)cc1NC(=O)c1ccc(-c2ccc(C(C)=O)cc2)o1 -1.54%
Cc1nn2c(=O)cc(COC(=O)c3ccc(NC(=O)C(C)(C)C)cc3)nc2s1 -12.2%
O=C(NCc1ccccc1CN1CCCC1)c1cccc(S(=O)(=O)Nc2ccc(F)cc2)c1 -1.74%
COc1ccc(Br)cc1C(=O)NC(=S)Nc1cc(-c2nc3ccccc3[nH]2)ccc1C -4.21%
COc1ccccc1N1CCN(C(=O)C2Cc3ccccc3CN2C(=O)c2ccco2)CC1 (stereo not given) -6.97%
O=C(CN1CCCSc2ccccc21)N1CCN(S(=O)(=O)c2ccccc2)CC1 -0.455%
COc1ccc(S(=O)(=O)N2CCN(CC(=O)NCC3(N4CCOCC4)CCCCC3)CC2)cc1 -6.43%
CCCCn1c(N)c(N(CCC(C)C)C(=O)COC(=O)c2cccnc2OCC)c(=O)[nH]c1=O -0.914%
CCOC(=O)c1sc(NC(=O)c2sc(C)nc2C)nc1C -29.6%
COc1ccc2c(c1)c(C(=O)N/N=C/c1cccs1)c(C)n2C -6.43%
Cc1ccc2sc(NNC(=O)c3ccc4c(c3)OCCO4)nc2c1C -6.32%
CCOC(=O)N1CCN(C(=O)COc2ccc3oc4c(c3c2)CCCC4)CC1 8.64%
CCCn1c(N)c(N(CCOC)C(=O)C2CCCC2)c(=O)[nH]c1=O 0.7%
Cn1c(SCC(=O)Nc2nccs2)nnc1-c1cccnc1 -2.59%
CCN(CC)c1ccc(NC(=O)CN2C(=O)NC3(CCc4ccccc43)C2=O)cc1 (stereo not given) -1.25%
Cc1nc2ccccc2c(-c2ccccc2)c1C(=O)c1ccccc1 -2.28%
O=C(Nc1cccc(-c2nc3ncccc3o2)c1)c1ccco1 2.52%
O=C(C(=O)N1CCc2ccccc2C1)N1CCc2ccccc2C1 -5.85%
Cn1c(COc2ccc(Cl)cc2)nc2ccccc2c1=O 24.2%
O=S(=O)(NC1CCN(S(=O)(=O)c2ccc3c(c2)OCCO3)CC1)c1c(F)cccc1F 0.297%
O=C(CN1CCCCC1)Nc1ccccc1C(=O)NC1CC1 -5.28%
COc1ccc(C)cc1N(C(=O)Cn1nnc(-c2ccc(C)o2)n1)C(C(=O)NC1CCCC1)c1ccncc1 (stereo not given) -0.715%
Cc1ccc(C)c(NC(=O)c2cc(-c3cc(C)cc(C)c3O)n[nH]2)c1 -6.62%
NC(=O)NC(CC(=O)NNC(=O)c1ccccn1)c1ccc(Cl)cc1 (stereo not given) -15.9%
CC(C)(C)c1ccc(S(=O)(=O)N2CCN(C(=O)c3ccc4c(c3)C(=O)N(Cc3ccncc3)C4=O)CC2)cc1 0.095%
O=C(/C=C/c1ccccc1[N+](=O)[O-])OCC(=O)N1CCCC1 -1.9%
CCCCN(Cc1ccccc1)C(=O)C1CCN(Cc2sccc2C)CC1 -0.806%
COCCN(C(=O)CSCc1ccc(C)cc1)c1c(N)n(CC(C)C)c(=O)[nH]c1=O -0.278%
COc1ccccc1S(=O)(=O)NCc1ccc(C(=O)N(C)Cc2ccc(F)cc2)cc1 2.36%
CC1CN(C(=S)SCC(=O)c2ccccc2)CC(C)O1 (stereo not given) 17.3%
Cc1ccc2c(CN3CCN(S(=O)(=O)c4ccccc4C(F)(F)F)CC3)cc(=O)oc2c1 -8.96%
CCCCNC(=O)OCCSCCS(=O)(=O)c1ccc(Cl)cc1 1.89%
Cc1ccc(-c2nn(-c3ccccc3)cc2C(=O)NC2CCC(O)CC2)cc1 (stereo not given) 14.2%
CCOC(=O)c1ccccc1NC(=O)COC(=O)C(Cc1c[nH]c2ccccc12)NC(C)=O (stereo not given) -1.4%
CC(=O)Cn1ncc(N2CCOCC2)c(Br)c1=O -3.1%
CCOC(=O)C1=C(COC(=O)[C@H](C)NS(=O)(=O)c2ccccc2F)NC(=O)NC1C (stereo not given in full) -5.3%
CC(Oc1ccc(Br)cc1)C(=O)NC1CCCCCC1 (stereo not given) 12%
Cc1n[nH]c(=O)c2c(NC(=O)CSc3cc(Cl)ccc3Cl)oc(C)c12 0.024%
CC(=O)c1ccccc1NC(=O)C1CC(=O)N(c2ccc3c(c2)OCCO3)C1 (stereo not given) -0.721%
O=C(O)c1cc(S(=O)(=O)Nc2ccc3cn[nH]c3c2)ccc1Br 0.286%
O=C1C=C(c2cccc(Cl)c2)C[C@@H](c2ccc(F)cc2)C1 -3%
CCOc1ncccc1C(=O)OCC(=O)Nc1cccc(S(=O)(=O)N2CCCCCC2)c1 -0.596%

Potency, active:
Cc1ccc(-c2csc(-c3c[nH]c4ccccc34)n2)cc1 2.51 µM
O=C(CSC(=S)N1CCOCC1)c1ccccc1 0.447 µM
O=C(CSC(=S)N1CCCCC1)c1c(F)cccc1F 1.41 µM
Cn1ccnc1SCC(=O)Nc1ccc2c(c1)OCCO2 2.51 µM
O=C(Nc1ccc2c(c1)OCCO2)c1cnccn1 2 µM
Cc1ccc(SCC(=O)Nc2ccc3c(c2)OCCO3)cc1 3.16 µM
Cc1ccn(-c2cccc(-n3ccc(C)n3)n2)n1 2.82 µM
Cc1cc(N/C=C\C(=O)c2ccc(Cl)c(Cl)c2)no1 2.82 µM
CCOc1ccc(/C(O)=C2\C(=O)C(=O)N(c3ccc(OC)cc3)C2c2ccccc2[N+](=O)[O-])cc1 (stereo not given) 0.398 µM
NS(=O)(=O)c1ccc2nc(NC(=O)C3=COCCO3)sc2c1 1.12 µM
C/C(=N\NC(=O)c1ccccc1F)c1ccccn1 0.316 µM
Clc1ccc(Nc2nc(-c3cccs3)cs2)nc1 3.16 µM
CCN(CC)C(=O)c1sc2nc(-c3ccccc3)ccc2c1N 1.78 µM

— PubChem BioAssay AID485297 (National Center for Advancing Translational Sciences (NCATS), 2010)
